This is an account of results in PubChem BioAssay (NCI).

The structures appear in SMILES notation. This is part of a sample that, as a whole, favours compounds with a hit. Of some 79,000 tested, about 15% had one in any assay. Values without a mark were called inactive. The source made the active and inactive calls. No stated cut-off is given here; in the data, active means growth inhibition above about 70%; inactive means the rest.

Experiment [1] can be described thus: NCI Yeast Anticancer Drug Screen. Data for the rad50 strain (AID 155).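 Further: 0% = growth of vehicle-only cultures of the same strain.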 The settings on record: S. cerevisiae rad50 strain growth inhibition, hits give high values. In a few lines:
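Growth of the mutant yeast was measured after compound exposure and referenced to vehicle-treated cultures.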

Experiment [2] is described as follows: NCI Yeast Anticancer Drug Screen. Data for the mec2-1 strain (AID 157). The settings on record: S. cerevisiae mec2-1 strain, hits give high values. In a few lines: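 Growth inhibition is read against vehicle-treated controls after compound exposure of the mec2-1 yeast strain, which is defective in DNA damage repair or cell cycle control.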
A short description of experiment [3]: NCI Yeast Anticancer Drug Screen. Data for the sgs1 mgt1 strain (AID 161).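 Further: 0% = growth of cultures given vehicle only.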 The note with it: S. cerevisiae sgs1 mgt1 strain, hits give high values. The essentials:
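Growth of a repair-deficient yeast mutant was monitored after compound treatment and expressed as inhibition relative to vehicle-treated cultures.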

Experiment [4] is described as follows: NCI Yeast Anticancer Drug Screen. Data for the cln2 rad14 strain (AID 165).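 Further: 0% = growth equal to vehicle treated cultures.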 The settings on record: S. cerevisiae cln2 rad14 strain, hits give high values. The essentials: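 Growth inhibition, relative to vehicle-treated controls, is the read-out. The test organism is a yeast strain with defined genetic alterations, cln2 rad14.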
Experiment [5] is described as follows: NCI Yeast Anticancer Drug Screen. Data for the bub3 strain (AID 167). The settings on record: S. cerevisiae bub3 mutant strain, hits give high values. In a few lines:
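Whole-cell yeast assay. The mutant strain was incubated with compounds, and growth inhibition was determined by comparison with vehicle-treated cells.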

Experiment [6] in a line: NCI Yeast Anticancer Drug Screen. Data for the mlh1 rad18 strain (AID 175). The settings on record: S. cerevisiae mlh1 rad18 strain growth inhibition, hits give high values. In a few lines:
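Cells of a genetically altered yeast strain, deficient in DNA damage repair, were treated with compound. Their growth was then compared with that of vehicle-treated cultures to give inhibition.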

Setting [7] is: at 5.0 µM (retest, dose inferred, filed as 0.5).
Where [8] appears, read: at 50.0 µM (retest, dose inferred, filed as 5.0).

Regarding `N#CC1C=C(Cl)c2ccc(Cl)cc2N1C(=O)c1ccccc1` (stereo not given), the growth inhibition is 2% in experiment [1] (setting [7]); 96% (active) in experiment [1] (setting [8]); 98.8% (active) in experiment [1] (at 50.0 µM); 17% in experiment [2] (setting [7]); 99% (active) in experiment [2] (setting [8]); 99.2% (active) in experiment [2] (at 50.0 µM). For the same molecule, the growth inhibition in experiment [3] (setting [7]) is 3%; in experiment [3] (setting [8]), 99% (active); in experiment [3] (at 50.0 µM) it was 99.3% (active); in experiment [4] (setting [7]), 2%; in experiment [4] (setting [8]), 99% (active); in experiment [4] (at 50.0 µM), 99.4% (active). In addition, the growth inhibition in experiment [5] (setting [7]) is 0%; in experiment [5] (setting [8]), 98% (active); in experiment [5] (at 50.0 µM) it was 98.3% (active); in experiment [6] (setting [7]), 23%; in experiment [6] (setting [8]), 99% (active); in experiment [6] (at 50.0 µM) it was 99.2% (active).
As to `COc1ccc(/C=C/c2c[n+]([O-])ccc2[N+](=O)[O-])cc1`, the growth inhibition in experiment [1] (setting [7]) is 14%; in experiment [1] (setting [8]), 95% (active); in experiment [1] (at 50.0 µM), 77% (active); in experiment [2] (setting [7]), 18%; in experiment [2] (setting [8]), 97% (active); in experiment [2] (at 50.0 µM), 72.2% (active). Besides, the growth inhibition in experiment [3] (setting [7]) is 37%; in experiment [3] (setting [8]), 96% (active); in experiment [3] (at 50.0 µM), 63.9%; in experiment [4] (setting [7]), 12%; in experiment [4] (setting [8]) it was 95% (active); in experiment [4] (at 50.0 µM), 38.4%. The growth inhibition in experiment [5] (setting [7]) was 9%; in experiment [5] (setting [8]), 97% (active); in experiment [5] (at 50.0 µM), 9.35%; in experiment [6] (setting [7]), 46%; in experiment [6] (setting [8]), 96% (active); in experiment [6] (at 50.0 µM) it was 98% (active).
`C/C=C(\C)C(=O)OC1C(C)C2(O)C(C=C(CO)CC3(O)C(=O)C(C)=CC32)C2C(C)(C)C12OC(=O)CCCCCCCCC` (stereo not given): the growth inhibition was 0% in experiment [1] (setting [7]); 85% (active) in experiment [1] (setting [8]); 79% (active) in experiment [1] (at 50.0 µM); -3% in experiment [2] (setting [7]); 90% (active) in experiment [2] (setting [8]); 84.1% (active) in experiment [2] (at 50.0 µM). The growth inhibition is -15% in experiment [3] (setting [7]); 89% (active) in experiment [3] (setting [8]); 83.4% (active) in experiment [3] (at 50.0 µM); 24% in experiment [4] (setting [7]); 86% (active) in experiment [4] (setting [8]); 75.7% (active) in experiment [4] (at 50.0 µM). The growth inhibition in experiment [5] (setting [7]) was 33%; in experiment [5] (setting [8]), 89% (active); in experiment [5] (at 50.0 µM), 80.9% (active); in experiment [6] (setting [7]), 22%; in experiment [6] (setting [8]), 86% (active); in experiment [6] (at 50.0 µM), 81.6% (active).
As to `COc1ccc2c(c1)[n+]([O-])c(-c1ccccc1)c(N)[n+]2[O-]`, the growth inhibition in experiment [1] (setting [7]) is 47%; in experiment [1] (setting [8]), 98% (active); in experiment [1] (at 50.0 µM), 99.2% (active); in experiment [2] (setting [7]) it was 40%; in experiment [2] (setting [8]) it was 99% (active); in experiment [2] (at 50.0 µM), 99.3% (active). In addition, the growth inhibition in experiment [3] (setting [7]) is 73% (active); in experiment [3] (setting [8]) it was 97% (active); in experiment [3] (at 50.0 µM), 99.2% (active); in experiment [4] (setting [7]), 67%; in experiment [4] (setting [8]), 98% (active); in experiment [4] (at 50.0 µM), 98.8% (active). In addition, the growth inhibition in experiment [5] (setting [7]) was 87% (active); in experiment [5] (setting [8]), 99% (active); in experiment [5] (at 50.0 µM) it was 99.2% (active); in experiment [6] (setting [7]), 82% (active); in experiment [6] (setting [8]) it was 99% (active); in experiment [6] (at 50.0 µM), 99% (active).
With `COc1ccc(CC[N+]2(C)COc3cc4oc(=O)cc(C)c4cc3C2)cc1OC` (stereo not given), the growth inhibition in experiment [1] (setting [7]) is 5%; in experiment [1] (setting [8]), 9%; in experiment [1] (at 50.0 µM), -42.5%; in experiment [2] (setting [7]), 0%; in experiment [2] (setting [8]), -14%; in experiment [2] (at 50.0 µM), -33.5%. Besides, the growth inhibition was 0% in experiment [3] (setting [7]); -6% in experiment [3] (setting [8]); -27.9% in experiment [3] (at 50.0 µM); -21% in experiment [4] (setting [7]); 9% in experiment [4] (setting [8]); 34.6% in experiment [4] (at 50.0 µM). The growth inhibition in experiment [5] (setting [7]) was -8%; in experiment [5] (setting [8]) it was 0%; in experiment [5] (at 50.0 µM), -20.9%; in experiment [6] (setting [7]), 9%; in experiment [6] (setting [8]), 7%; in experiment [6] (at 50.0 µM), -32.5%.
Turning to `O=NN(CCCl)C(=O)Oc1cc(Cl)c(Cl)cc1Cl`, the growth inhibition was 71% (active) in experiment [1] (setting [7]); 98% (active) in experiment [1] (setting [8]); 87.8% (active) in experiment [1] (at 50.0 µM); 79% (active) in experiment [2] (setting [7]); 100% (active) in experiment [2] (setting [8]); 92.7% (active) in experiment [2] (at 50.0 µM). The growth inhibition in experiment [3] (setting [7]) is 84% (active); in experiment [3] (setting [8]), 100% (active); in experiment [3] (at 50.0 µM), 92.7% (active); in experiment [4] (setting [7]), 37%; in experiment [4] (setting [8]), 99% (active); in experiment [4] (at 50.0 µM) it was 90.5% (active). Moreover, the growth inhibition was 48% in experiment [5] (setting [7]); 100% (active) in experiment [5] (setting [8]); 92% (active) in experiment [5] (at 50.0 µM); 96% (active) in experiment [6] (setting [7]); 99% (active) in experiment [6] (setting [8]); 91% (active) in experiment [6] (at 50.0 µM).
As for `COc1cc(NS(C)(=O)=O)ccc1Nc1c2ccccc2nc2ccccc12`, the growth inhibition in experiment [1] (setting [7]) is 67%; in experiment [1] (setting [8]) it was 85% (active); in experiment [1] (at 50.0 µM), 83.5% (active); in experiment [2] (setting [7]) it was -5%; in experiment [2] (setting [8]) it was 57%; in experiment [2] (at 50.0 µM), 42.5%. The growth inhibition in experiment [3] (setting [7]) was 9%; in experiment [3] (setting [8]) it was 44%; in experiment [3] (at 50.0 µM), 37.2%; in experiment [4] (setting [7]), 15%; in experiment [4] (setting [8]), 32%; in experiment [4] (at 50.0 µM), 20.8%. Besides, the growth inhibition was 14% in experiment [5] (setting [7]); 24% in experiment [5] (setting [8]); 11.1% in experiment [5] (at 50.0 µM); 9% in experiment [6] (setting [7]); 38% in experiment [6] (setting [8]); 32.9% in experiment [6] (at 50.0 µM).
With `c1ccc(CN2CCc3[nH]c4ccccc4c3C2)cc1`, the growth inhibition is -1% in experiment [1] (setting [7]); -3% in experiment [1] (setting [8]); -1.9% in experiment [1] (at 50.0 µM); -1% in experiment [2] (setting [7]); -2% in experiment [2] (setting [8]); 17.1% in experiment [2] (at 50.0 µM). In addition, the growth inhibition was -4% in experiment [3] (setting [7]); -1% in experiment [3] (setting [8]); 7.8% in experiment [3] (at 50.0 µM); -1% in experiment [4] (setting [7]); -7% in experiment [4] (setting [8]); 33.5% in experiment [4] (at 50.0 µM). Further, the growth inhibition in experiment [5] (setting [7]) was 1%; in experiment [5] (setting [8]) it was 6%; in experiment [5] (at 50.0 µM) it was -2.45%; in experiment [6] (setting [7]) it was -3%; in experiment [6] (setting [8]) it was -1%; in experiment [6] (at 50.0 µM), 18%.
Regarding `COc1ccc(C(SCC(N)C(=O)O)(c2ccc(OC)cc2)c2ccc(OC)cc2)cc1` (stereo not given), the growth inhibition was -11% in experiment [1] (setting [7]); 97% (active) in experiment [1] (setting [8]); 94.7% (active) in experiment [1] (at 50.0 µM); -7% in experiment [2] (setting [7]); 99% (active) in experiment [2] (setting [8]); 96.3% (active) in experiment [2] (at 50.0 µM). Moreover, the growth inhibition was -4% in experiment [3] (setting [7]); 99% (active) in experiment [3] (setting [8]); 96.3% (active) in experiment [3] (at 50.0 µM); -7% in experiment [4] (setting [7]); 98% (active) in experiment [4] (setting [8]); 94.7% (active) in experiment [4] (at 50.0 µM). Moreover, the growth inhibition was 15% in experiment [5] (setting [7]); 98% (active) in experiment [5] (setting [8]); 96.5% (active) in experiment [5] (at 50.0 µM); -6% in experiment [6] (setting [7]); 98% (active) in experiment [6] (setting [8]); 96% (active) in experiment [6] (at 50.0 µM).
For `CCN(CC)CCOc1ccc(-c2nc3cc(Cl)ccc3s2)cc1`, the growth inhibition in experiment [1] (setting [7]) was 29%; in experiment [1] (setting [8]) it was 88% (active); in experiment [1] (at 50.0 µM), 75% (active); in experiment [2] (setting [7]), 54%; in experiment [2] (setting [8]), 86% (active); in experiment [2] (at 50.0 µM) it was 35.8%. Also, the growth inhibition in experiment [3] (setting [7]) is 23%; in experiment [3] (setting [8]) it was 91% (active); in experiment [3] (at 50.0 µM) it was 91% (active); in experiment [4] (setting [7]) it was 31%; in experiment [4] (setting [8]), 84% (active); in experiment [4] (at 50.0 µM) it was 48%. Moreover, the growth inhibition in experiment [5] (setting [7]) was 61%; in experiment [5] (setting [8]), 90% (active); in experiment [5] (at 50.0 µM), 85.7% (active); in experiment [6] (setting [7]) it was 39%; in experiment [6] (setting [8]) it was 82% (active); in experiment [6] (at 50.0 µM), 83.3% (active).
